For some of these results: Results with a measured potency or affinity are listed apart.
Legend:
Set-up in all cases: scale not given: direction of the effect not stated beside the values
[1] = biological target: Protein translocase subunit SecA (Escherichia coli (strain K12)) (UniProt P10408); assay: Assay to Identify E. coli SecA ATPase Inhibitors; type: functional; conditions: 30 µM
[2] = biological target: T1, Ubiquitin-activating enzyme e1, putative (Leishmania donovani (strain BPK282A1)) (UniProt E9BSI1); assay: Leishmania donovani Ubiquitin Activating Enzyme (LdE1); type: functional; conditions: 30 µM
T1 sequence (whole entry): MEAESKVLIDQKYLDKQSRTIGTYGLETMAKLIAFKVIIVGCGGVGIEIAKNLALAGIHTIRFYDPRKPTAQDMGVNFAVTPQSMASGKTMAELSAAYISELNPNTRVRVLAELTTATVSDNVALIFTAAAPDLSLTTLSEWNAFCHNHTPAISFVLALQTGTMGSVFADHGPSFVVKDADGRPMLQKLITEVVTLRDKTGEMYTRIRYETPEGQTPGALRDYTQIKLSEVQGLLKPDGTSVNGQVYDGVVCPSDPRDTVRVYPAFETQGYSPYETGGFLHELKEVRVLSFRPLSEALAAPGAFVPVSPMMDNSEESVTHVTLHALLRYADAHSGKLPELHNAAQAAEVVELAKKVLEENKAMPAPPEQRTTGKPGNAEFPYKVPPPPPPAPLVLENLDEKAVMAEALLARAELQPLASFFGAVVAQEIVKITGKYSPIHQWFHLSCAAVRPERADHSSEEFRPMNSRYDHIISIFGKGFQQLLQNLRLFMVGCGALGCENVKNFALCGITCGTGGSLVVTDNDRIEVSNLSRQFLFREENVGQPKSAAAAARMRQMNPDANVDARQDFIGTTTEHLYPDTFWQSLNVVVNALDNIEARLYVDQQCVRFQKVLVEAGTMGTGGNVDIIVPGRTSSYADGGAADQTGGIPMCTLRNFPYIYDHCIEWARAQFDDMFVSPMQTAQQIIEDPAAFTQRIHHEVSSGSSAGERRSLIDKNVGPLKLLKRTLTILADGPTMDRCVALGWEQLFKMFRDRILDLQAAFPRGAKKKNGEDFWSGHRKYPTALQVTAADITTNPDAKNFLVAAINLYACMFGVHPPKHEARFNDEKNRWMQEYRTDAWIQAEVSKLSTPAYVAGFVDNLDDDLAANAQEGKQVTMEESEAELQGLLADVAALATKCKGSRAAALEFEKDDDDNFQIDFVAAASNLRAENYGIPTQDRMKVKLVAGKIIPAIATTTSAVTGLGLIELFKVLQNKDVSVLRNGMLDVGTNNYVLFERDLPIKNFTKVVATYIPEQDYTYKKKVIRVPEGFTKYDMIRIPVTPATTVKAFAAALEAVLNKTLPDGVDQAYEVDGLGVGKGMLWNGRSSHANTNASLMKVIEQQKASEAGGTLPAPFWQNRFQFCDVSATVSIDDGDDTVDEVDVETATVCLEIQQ

[3] = biological target: AMP-activated protein kinase, AMPK (Homo sapiens) (UniProt P54646+O43741+P54619+Q9UGJ0+Q9Y478+Q13131+Q9UGI9); assay: AMP-dependent Kinase enzyme assay. An in vitro enzyme assay that detects ADP turnover that is directly proportional to AMPK activity. This uses naive AMPK that is activated during the assay with MK-8722; type: functional; conditions: 30 µM
[4] = biological target: Sialic acid-binding Ig-like lectin 9 (Homo sapiens) (UniProt Q9Y336); assay: Hs-Siglec9 ALPHAscreen SOP 20170721; conditions: 10 µM
Chain of Sialic acid-binding Ig-like lectin 9 (Homo sapiens) (Q9Y336 whole entry): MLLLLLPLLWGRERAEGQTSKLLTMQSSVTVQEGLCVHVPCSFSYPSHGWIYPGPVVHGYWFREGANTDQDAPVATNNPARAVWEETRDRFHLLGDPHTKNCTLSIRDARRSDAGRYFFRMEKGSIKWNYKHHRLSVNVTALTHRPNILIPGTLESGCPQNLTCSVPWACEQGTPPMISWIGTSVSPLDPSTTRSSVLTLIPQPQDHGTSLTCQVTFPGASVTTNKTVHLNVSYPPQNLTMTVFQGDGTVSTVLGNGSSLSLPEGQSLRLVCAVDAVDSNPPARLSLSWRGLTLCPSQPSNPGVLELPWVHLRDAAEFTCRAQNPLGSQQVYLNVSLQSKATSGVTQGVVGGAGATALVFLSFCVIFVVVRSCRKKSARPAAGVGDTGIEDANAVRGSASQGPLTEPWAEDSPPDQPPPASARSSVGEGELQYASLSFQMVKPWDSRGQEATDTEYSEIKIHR

Trypanosoma cruzi = assay: Trypanosoma cruzi phosphomannomutase and mannose-1-phosphate guanylyltransferase assay; type: functional; conditions: 10 µM
[5] = biological target: T2, Arginase-2, mitochondrial (Homo sapiens) (UniProt P78540); assay: in vitro enzyme assay to detect the production of urea directly proportional to the activity of Arginase II; type: functional; conditions: 33.3 µM; further: in the data most compounds retested in dose-response had high values
T2 sequence (whole entry): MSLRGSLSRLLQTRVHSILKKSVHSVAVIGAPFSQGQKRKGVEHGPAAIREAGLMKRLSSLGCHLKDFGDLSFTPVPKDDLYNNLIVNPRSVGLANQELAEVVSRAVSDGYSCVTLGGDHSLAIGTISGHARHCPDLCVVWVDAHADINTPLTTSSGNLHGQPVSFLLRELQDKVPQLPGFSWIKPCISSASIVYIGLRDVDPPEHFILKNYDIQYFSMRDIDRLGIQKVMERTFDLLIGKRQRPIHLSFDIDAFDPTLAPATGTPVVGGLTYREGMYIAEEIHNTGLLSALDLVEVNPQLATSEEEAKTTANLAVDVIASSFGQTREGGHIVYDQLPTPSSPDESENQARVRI

[6] = biological target: T3, Proteasome subunit beta (Trypanosoma cruzi) (UniProt O96673); assay: Trypanosoma cruzi proteasome chymotrypsin-like activity (TcProtChymo) assay.; further: in the data most compounds retested in dose-response had high values; type: functional; conditions: 9.37 µM
T3 sequence (whole entry): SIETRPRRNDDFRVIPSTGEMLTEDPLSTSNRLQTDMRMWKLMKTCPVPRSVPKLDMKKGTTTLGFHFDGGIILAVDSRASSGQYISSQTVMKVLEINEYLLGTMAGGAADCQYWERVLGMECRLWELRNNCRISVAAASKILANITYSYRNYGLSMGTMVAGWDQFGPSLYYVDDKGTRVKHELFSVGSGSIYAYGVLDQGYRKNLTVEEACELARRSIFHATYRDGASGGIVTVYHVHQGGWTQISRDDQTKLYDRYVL

Homo sapiens = species on record: Homo sapiens; assay: To identify inhibition of the IFN signalling (Jak-Stat) pathway via expression of an eGFP reporter gene under the control of an IFN-stimulated response element (ISRE) containing MxA promoter.; type: functional; conditions: 30 µM
[7] = biological target: T4, Tyrosyl-tRNA synthetase, putative (Trypanosoma cruzi (strain CL Brener)) (UniProt Q4DSP6); assay: Trypanosoma cruzi tyrosyl tRNA synthetase (TcYRS) _High Tyrosine SOP; type: functional; conditions: 30 µM; further: in the data most compounds retested in dose-response had high values
T4 sequence (whole entry): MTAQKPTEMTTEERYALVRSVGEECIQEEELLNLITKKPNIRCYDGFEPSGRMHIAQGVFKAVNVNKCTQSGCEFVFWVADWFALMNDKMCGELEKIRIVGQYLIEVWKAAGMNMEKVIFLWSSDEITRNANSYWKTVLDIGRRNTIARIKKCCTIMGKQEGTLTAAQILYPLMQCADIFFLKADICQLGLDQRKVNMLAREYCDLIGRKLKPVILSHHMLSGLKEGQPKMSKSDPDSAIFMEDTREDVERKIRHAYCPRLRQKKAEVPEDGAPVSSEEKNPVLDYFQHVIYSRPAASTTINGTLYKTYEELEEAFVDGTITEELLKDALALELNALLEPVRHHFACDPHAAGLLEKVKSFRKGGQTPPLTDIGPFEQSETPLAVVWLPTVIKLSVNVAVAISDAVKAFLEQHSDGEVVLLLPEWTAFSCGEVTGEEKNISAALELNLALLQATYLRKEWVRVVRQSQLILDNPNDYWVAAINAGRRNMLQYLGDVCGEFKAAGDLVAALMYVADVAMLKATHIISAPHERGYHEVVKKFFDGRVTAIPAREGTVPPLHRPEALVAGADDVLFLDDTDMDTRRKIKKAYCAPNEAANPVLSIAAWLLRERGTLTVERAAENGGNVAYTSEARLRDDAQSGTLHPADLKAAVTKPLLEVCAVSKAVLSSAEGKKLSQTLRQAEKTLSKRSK

[8] = biological target: T4, Tyrosyl-tRNA synthetase, putative (Trypanosoma cruzi (strain CL Brener)); assay: Trypanosoma cruzi tyrosyl tRNA synthetase (TcYRS) SOP; type: functional; conditions: 30 µM
[9] = biological target: Chromo domain-containing protein 1 (Saccharomyces cerevisiae (strain ATCC 204508 / S288c) (Baker's yeast)) (UniProt P32657); assay: ScCHD-1 Enzyme Inhibition Assay; type: functional; conditions: 30 µM; further: in the data most compounds retested in dose-response had high values
Chain of Chromo domain-containing protein 1 (Saccharomyces cerevisiae (strain ATCC 204508 / S288c) (Baker's yeast)) (P32657 whole entry, the tested form may be a part): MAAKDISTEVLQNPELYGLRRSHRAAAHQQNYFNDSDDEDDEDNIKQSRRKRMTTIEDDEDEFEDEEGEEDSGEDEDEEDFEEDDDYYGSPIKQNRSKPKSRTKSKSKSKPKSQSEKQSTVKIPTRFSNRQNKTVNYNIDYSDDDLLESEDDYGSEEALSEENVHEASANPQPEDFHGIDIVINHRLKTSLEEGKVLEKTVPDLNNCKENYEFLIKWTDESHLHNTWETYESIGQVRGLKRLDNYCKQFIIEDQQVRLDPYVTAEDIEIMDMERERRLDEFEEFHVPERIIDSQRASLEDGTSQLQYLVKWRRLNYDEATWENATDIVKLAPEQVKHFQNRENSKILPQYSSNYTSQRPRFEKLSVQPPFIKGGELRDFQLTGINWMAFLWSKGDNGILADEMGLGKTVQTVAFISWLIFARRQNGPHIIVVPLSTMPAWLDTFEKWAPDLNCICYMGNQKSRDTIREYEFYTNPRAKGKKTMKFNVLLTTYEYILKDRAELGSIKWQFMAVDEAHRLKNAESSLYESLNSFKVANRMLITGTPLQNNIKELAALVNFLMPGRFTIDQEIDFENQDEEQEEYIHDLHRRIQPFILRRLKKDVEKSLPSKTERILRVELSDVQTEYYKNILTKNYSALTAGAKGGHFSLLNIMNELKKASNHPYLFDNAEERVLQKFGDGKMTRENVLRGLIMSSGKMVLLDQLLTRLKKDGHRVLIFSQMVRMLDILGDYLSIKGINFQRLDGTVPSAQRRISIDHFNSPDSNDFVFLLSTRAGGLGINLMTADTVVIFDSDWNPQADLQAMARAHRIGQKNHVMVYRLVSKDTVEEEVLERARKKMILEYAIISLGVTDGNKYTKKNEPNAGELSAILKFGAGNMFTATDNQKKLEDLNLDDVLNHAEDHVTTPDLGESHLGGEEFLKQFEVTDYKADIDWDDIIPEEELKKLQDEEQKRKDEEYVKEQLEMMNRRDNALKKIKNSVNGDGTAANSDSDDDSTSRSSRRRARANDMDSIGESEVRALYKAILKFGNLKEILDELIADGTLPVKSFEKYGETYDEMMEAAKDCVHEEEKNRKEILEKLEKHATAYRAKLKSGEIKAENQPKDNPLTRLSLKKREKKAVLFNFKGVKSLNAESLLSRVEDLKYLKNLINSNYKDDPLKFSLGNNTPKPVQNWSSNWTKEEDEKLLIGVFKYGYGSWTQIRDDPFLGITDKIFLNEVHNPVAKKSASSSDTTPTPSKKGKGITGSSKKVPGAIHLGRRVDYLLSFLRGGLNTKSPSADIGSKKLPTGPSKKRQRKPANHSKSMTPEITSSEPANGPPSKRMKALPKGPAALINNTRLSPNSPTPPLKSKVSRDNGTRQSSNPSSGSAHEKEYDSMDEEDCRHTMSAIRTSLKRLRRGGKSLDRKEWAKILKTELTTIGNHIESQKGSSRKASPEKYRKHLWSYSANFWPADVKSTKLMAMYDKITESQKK

Chain of Protein translocase subunit SecA (Escherichia coli (strain K12)) (P10408 whole entry): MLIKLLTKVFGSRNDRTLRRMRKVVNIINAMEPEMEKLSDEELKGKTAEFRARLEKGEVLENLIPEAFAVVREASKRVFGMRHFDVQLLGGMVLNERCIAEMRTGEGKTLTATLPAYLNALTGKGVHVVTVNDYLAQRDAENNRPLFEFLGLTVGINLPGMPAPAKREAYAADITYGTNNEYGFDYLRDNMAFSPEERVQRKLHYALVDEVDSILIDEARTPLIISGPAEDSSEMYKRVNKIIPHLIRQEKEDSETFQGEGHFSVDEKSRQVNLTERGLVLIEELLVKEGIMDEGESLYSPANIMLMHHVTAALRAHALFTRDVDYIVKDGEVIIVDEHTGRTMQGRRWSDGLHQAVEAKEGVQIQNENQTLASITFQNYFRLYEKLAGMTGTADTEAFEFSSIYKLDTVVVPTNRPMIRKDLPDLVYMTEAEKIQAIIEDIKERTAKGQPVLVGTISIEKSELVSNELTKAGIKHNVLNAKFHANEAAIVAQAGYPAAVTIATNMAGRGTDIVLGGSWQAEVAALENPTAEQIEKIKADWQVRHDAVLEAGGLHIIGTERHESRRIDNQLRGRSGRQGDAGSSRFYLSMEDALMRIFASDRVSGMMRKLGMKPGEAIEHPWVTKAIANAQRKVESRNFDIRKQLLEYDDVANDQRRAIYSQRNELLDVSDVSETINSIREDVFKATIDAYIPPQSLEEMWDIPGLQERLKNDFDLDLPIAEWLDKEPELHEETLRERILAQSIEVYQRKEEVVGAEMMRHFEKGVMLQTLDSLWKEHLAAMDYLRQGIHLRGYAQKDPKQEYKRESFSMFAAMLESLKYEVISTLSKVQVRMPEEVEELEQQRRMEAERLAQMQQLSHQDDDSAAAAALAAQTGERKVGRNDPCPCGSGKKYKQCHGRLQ

Row | SMILES | Percent Effect [1] [%] | Percent Effect [2] [%] | Percent Effect [3] [%] | Percent Effect [4] [%] | Percent Effect (Trypanosoma cruzi) [%] | Percent Effect [5] [%] | Percent Effect [6] [%] | Percent Effect (Homo sapiens) [%] | Percent Effect [7] [%] | Percent Effect [8] [%] | Percent Effect [9] [%]
1 | NC(=O)c1nnn(-c2ccc(Br)cc2)n1 | -5.42 | 18.2 | -6.83 | -10.8 | 7.59 | 3.23 | 11.5 | 17.2 | 5.29 | 6.41 | -9.19
2 | CC(=O)NCC1CCN(CC2CCOc3ccccc3C2)CC1 (stereo not given) | -1.44 | 15.3 | -4.21 | 14 | 1.85 | 9.27 | 13.2 | -5.31 | 4.21 | 15.4 | -2.81
3 | CC(Oc1ccccc1C(F)(F)F)C(=O)NCC(N)=O (stereo not given) | -4.95 | 5.41 | 0.686 | -2.42 | 4.3 | -1.67 | 12.9 | -26.2 | 12.9 | 15.8 | 2.04
4 | O=C(NCc1csc(Br)c1)c1ccc(=O)[nH]n1 | -0.0216 | 6.33 | 0.358 | -1.84 | -3.18 | 4.95 | 6.86 | 13.1 | 4.17 | -10.1 | -8.89
5 | Cc1ccc(C(=O)N2CCC3(CCC(=O)N(CC(N)=O)C3)CC2)c(O)c1 | 1.03 | 4.17 | -0.266 | -3.34 | -2.82 | -2.65 | 14.2 | -6.14 | 3.16 | 5.13 | -3
6 | CC(C)N1CCC(NCc2cccnc2N(C)C)CC1 | -6.06 | 5.33 | -3.18 | 0.114 | 0.487 | 2.6 | 7.15 | 0.898 | -0.546 | 8.64 | -4.8
7 | CN(C)CCn1c(=O)oc2ccc(NC(=O)CC(C)(C)C)cc21 | -5.92 | 16 | -6.21 | 19.3 | 4.38 | 14.1 | 7.67 | 5.54 | 10.4 | 23.5 | 1.52
8 | Cc1cccc(-c2noc(CN3CCC(N4CCNC4=O)CC3)n2)c1 | -6.31 | 13 | 4.11 | 4.47 | 0.374 | -1.78 | -2.2 | 21.5 | 7.77 | 12.2 | -3.52
9 | Cc1cnn(CC(C)NCc2ccc(S(C)(=O)=O)cc2)c1 (stereo not given) | -2.77 | 13.9 | -0.525 | 2.13 | -1.74 | -3.23 | 12.3 | 0.644 | 8.33 | 25.3 | -28
10 | CC1(C)CC(N2Cc3nc(N)ncc3C2=O)CC(C)(C)N1 | 0.646 | 10.4 | -3.77 | 8.41 | 4.23 | -35.9 | 10.7 | 11 | 6.45 | 21 | -5.13
11 | O=C(c1ccncc1)N1Cc2ccccc2OC2(CCOCC2)C1 | -2.73 | 9.46 | 10.5 | 1.54 | 0.395 | -5.8 | 16.1 | 7.47 | 4.3 | 6.49 | -15.3
12 | CN(CCN1CCOCC1)C(=O)CCCc1ccccc1 | -3.72 | 0 | 3.21 | 3.74 | 4.38 | -3.55 | 13.9 | -19 | 5.32 | 5.2 | 0.287
13 | c1ccc(C[C@H]2[C@H](N3CCOCC3)CCN2Cc2cccnc2)cc1 | -1.09 | 2.67 | 3.8 | 7.7 | -5.21 | -56.1 | 4.1 | -7.93 | 1.04 | 12.5 | -4.71
14 | Cn1cc(Br)c(=O)c(NS(=O)(=O)c2ccc(F)cc2)c1 | -0.436 | 2.7 | -1.93 | 10.6 | 5.41 | -0.476 | 10.5 | 2.64 | 2.65 | 12.2 | -2.91
15 | Cc1noc(C)c1CN1CC[C@@H](OCC2CC2)[C@@H](Cc2ccccc2)C1 | -3.38 | 13.3 | 8.95 | -2.52 | 3.15 | 1.63 | 14 | 1.91 | 5.32 | 14.1 | -5.06
16 | NC(=O)Nc1cccc(Oc2ccccn2)c1 | -0.17 | 0 | 11.3 | -0.357 | -3.99 | -7.1 | 8.53 | 0.913 | 3.19 | 2.6 | -0.275
17 | Cc1cccc(-c2nc(C)nn2CC(=O)NC2CCCC2)c1 | -5.38 | 23.4 | -6.06 | 8.2 | 6.93 | 3.2 | 18.6 | 5.48 | 9.71 | 26.8 | -9.1
18 | COC(=O)N1CCCC(C(=O)NCc2cc3cccc(OC)c3o2)C1 (stereo not given) | -4.05 | 7.59 | 3.35 | 19.5 | -2.36 | 2.28 | -2.54 | -18.3 | 3.45 | 8.86 | -3.44
19 | O=C(O)[C@]12CCCN(Cc3ccccc3)C[C@H]1CN(c1ncccn1)C2 | -4.2 | 5.33 | 7.47 | -4.2 | 0.386 | -39.2 | 9.91 | -24.8 | 4.17 | 12.5 | -8.27
20 | COc1cccc(N2CCN(C(=O)C(O)c3cccc(Cl)c3)CC2=O)c1 (stereo not given) | 0.76 | 10.8 | -5.94 | -2.7 | -3.48 | -1.91 | 11.2 | 22.3 | 4.76 | 0 | -1.09

Reference: ChEMBL document CHEMBL3988442, “University of Dundee, Small-Polar-MMV Screening Library” (2021)
